Rows were chosen to be rich in hits. Some 4.6% of all compounds tested hit in one or more screens of this group.
NTMT1 inh: blocks human N-terminal methyltransferase 1 activity; Q9BV86; NTMT1 MTase-Glo SAH luminescence, purified enzyme; Potency, µM (top dose mostly 114 µM), inactives show top-dose activity change, negative = inhibition, usual class: inhibitors; 59,000 tested, 2.5% active; AID 1645870;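 note: potency is the fitted concentration of half-maximal effect; plate controls were DMSO vehicle for no effect and no enzyme for full effect; nearly all actives have a fitted effect of over 65% in size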
Target sequence (Q9BV86 whole entry, looked up): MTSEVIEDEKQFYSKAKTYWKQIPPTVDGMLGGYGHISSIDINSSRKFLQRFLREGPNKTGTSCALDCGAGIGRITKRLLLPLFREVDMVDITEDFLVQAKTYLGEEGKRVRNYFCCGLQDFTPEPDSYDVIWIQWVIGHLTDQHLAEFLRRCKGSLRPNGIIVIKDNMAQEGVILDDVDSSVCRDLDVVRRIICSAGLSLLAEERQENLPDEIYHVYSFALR
HTT-AS act: HTT-AS promoter activation; HEK293 HTT-AS promoter firefly luciferase reporter, 24 h; response scale: percent change from vehicle, -100% = no light; Potency, µM (highest dose often 57.5 µM), without a hit: at the top dose activity change, positive = activation, most hits filed as activators; 48,000 tested, 0.24% active; AID 1508624; note: potency is the fitted concentration of half-maximal effect; nearly all actives have a fitted effect of over 55% in size
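Quantitative HTS used concentration series of up to 57.5 uM final on HEK293 luciferase reporter cells, 24 h at 37 degrees C. Readout was Dual-Glo firefly luminescence.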
DRV1 agonist: agonists of human resolvin D1 receptor DRV1 (GPR32); CHO-K1 GPR32 beta-arrestin PathHunter luminescence, 90 min; zero percent set by DMSO-only wells; O75388; 48,000 tested, 2.5% active; activation, % at 76.9 µM;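 active = activation of at least 60% and not above a set upper limit, about 1 call in 100 departs from these limits; inconclusive = activation of 40% to 60%, or above that upper limit; inactive = activation under 40%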; note: 0% is about no effect
Target sequence (O75388 whole entry, looked up): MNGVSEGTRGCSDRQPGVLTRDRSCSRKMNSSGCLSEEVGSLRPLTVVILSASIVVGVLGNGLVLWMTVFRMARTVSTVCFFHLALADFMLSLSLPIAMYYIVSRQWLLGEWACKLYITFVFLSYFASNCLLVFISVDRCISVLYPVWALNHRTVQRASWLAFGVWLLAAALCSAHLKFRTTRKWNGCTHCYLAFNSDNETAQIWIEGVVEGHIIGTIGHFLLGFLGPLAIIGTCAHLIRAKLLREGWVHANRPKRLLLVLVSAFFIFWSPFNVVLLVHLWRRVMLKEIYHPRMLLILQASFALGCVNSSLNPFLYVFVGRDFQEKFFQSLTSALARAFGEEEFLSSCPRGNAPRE
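Readings come from a cell-based beta-arrestin complementation format: CHO-K1 GPR32 stable cells (2,500/well) treated 90 min with compounds, then beta-Gal substrate added for 1 h before chemiluminescence imaging.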
HTT promoter inh: inhibitors of huntingtin promoter activity; HEK293 HTT promoter firefly luciferase reporter, 24 h; Potency, µM (top dose mostly 57.5 µM), without a hit: top-dose activity change, negative = inhibition, usual class: inhibitors; 48,000 tested, 0.93% active; AID 1508623; note: potency is the fitted concentration of half-maximal effect; nearly all actives have a fitted effect of over 50% in size
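Firefly luciferase readout (Dual-Glo, 10 min RT) after 24 h, 37 °C compound exposure (final up to 57.5 uM) of HEK293 reporter cells cultured 24 h beforehand; PTC124 at 50 uM final as control inhibitor; activity scaled vehicle 0%, zero RLU -100%.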
The depositor's hits bear a star; ! = not active in a repeat; [ ] = another dose, or the depositor's remark. Unless noted, calls come from the whole dose curve; as a rule, active = well fitted curve in the direction sought with a large enough effect; inconclusive = small, poorly fitted or top-dose-only effect, or another doubt; inactive = no such curve, though single readings can be large; an effect the other way counts as inactive or inconclusive.

Results for CC(CC12CCCN1C(=O)C1CCCN1C2=O)OC(N)=O (stereo not given) ?
NTMT1 inh: 6.8%[29.8 µM]

Results for Cc1cn([C@H]2C[C@H](N[S+](=O)([O-])c3ccc4c(c3)OCCO4)[C@@H](CO)O2)c(=O)[nH]c1=O ?
NTMT1 inh: 2.6%

Results for Cc1ccc(S(=O)(=O)CCC(=O)N2CCN(c3nc4c(C)c(C)ccc4s3)CC2)cc1 ?
NTMT1 inh: 6.5%; HTT-AS act: -20.0%; DRV1 agonist: 28.6; HTT promoter inh: 0.0%

What do the screens show for `Cc1c(C(=O)O)[nH]c2c1C(=O)CC(c1ccco1)C2` (stereo not given)?
NTMT1 inh: -2.6%[57.5 µM]

How did CCC(=O)N1CCc2cc(S(=O)(=O)CCC(=O)N3CCN(c4cccc(C)c4)C(C)C3)ccc21 (stereo not given) do in these assays?
NTMT1 inh: -17.7%; HTT-AS act: -21.4%; DRV1 agonist: 66.0*; HTT promoter inh: -28.0%

How did OCCN(CCO)c1nc(N2CCCCC2)c2nc(N(CCO)CCO)nc(N3CCCCC3)c2n1 do in these assays?
NTMT1 inh: inconclusive; HTT-AS act: -86.3%; DRV1 agonist: 108.1*!; HTT promoter inh: -44.6%

What do the screens show for `CCN(C(=O)CSc1ncc(S(=O)(=O)c2ccc(C)c(Cl)c2)c(=O)[nH]1)c1cccc(C)c1`?
NTMT1 inh: inconclusive; HTT-AS act: -13.8%; DRV1 agonist: 75.4*; HTT promoter inh: -23.9%

How did CN(Cc1ccc(C(C)(C)C)cc1)Cc1cccc2ccccc12 do in these assays?
NTMT1 inh: 13.1%[57.5 µM]; HTT-AS act: -15.0%; DRV1 agonist: 68.1*; HTT promoter inh: 1.7%

Results for Cc1cc(NC(=O)CN2C(=O)C(C)(C)c3ccccc32)ccc1Br ?
NTMT1 inh: -5.8%; HTT-AS act: -14.6%; DRV1 agonist: 22.3; HTT promoter inh: inconclusive

Results for NS(=O)(=O)OC[C@@H]1C[C@@H](n2ccc3c(N[C@H]4CCc5ccccc54)ncnc32)C[C@@H]1O ?
NTMT1 inh: 39.8µM*!

What do the screens show for `COc1ccc(CNC(=O)CCc2c(C)c3cc4c(C)coc4cc3oc2=O)cc1`?
DRV1 agonist: 68.0*

How did CCOc1ccc(C(=O)c2cn(CC(=O)Nc3cc(OC)cc(OC)c3)c3ccc(F)cc3c2=O)cc1 do in these assays?
NTMT1 inh: 79.4µM*; HTT-AS act: -48.4%; DRV1 agonist: -0.8; HTT promoter inh: inconclusive

How did CCOc1ccc(Cc2nccc3cc(OCC)c(OCC)cc23)cc1OCC do in these assays?
NTMT1 inh: -19.7%[57.5 µM]; HTT-AS act: -52.8%; DRV1 agonist: 88.3*; HTT promoter inh: inconclusive

Results for CCCCCCCCc1ccc(CCC(N)(CO)CO)cc1 ?
NTMT1 inh: 44.7µM*!; HTT-AS act: -16.4%; HTT promoter inh: -10.7%

How did CNCCCOc1cc(F)c(-c2c(Cl)nc3ncnn3c2N[C@@H](C)C(F)(F)F)c(F)c1 do in these assays?
NTMT1 inh: 28.2µM*

How did CN(C(=O)c1cc2c(=O)n3ccccc3nc2n1C)c1ccccc1 do in these assays?
NTMT1 inh: inconclusive; HTT-AS act: 5.62µM*; DRV1 agonist: -15.6; HTT promoter inh: 83.4%

What do the screens show for `Cc1ccc(-c2cc3ncc4c(n3n2)-c2ccccc2OC4)cc1`?
NTMT1 inh: 11.5%; HTT-AS act: inconclusive; DRV1 agonist: -2.0; HTT promoter inh: 41.3%

Results for O=C1CCCC2=C1C(c1ccncc1Br)N=C(Nc1nc3ccccc3o1)N2 (stereo not given) ?
NTMT1 inh: -9.3%

What do the screens show for `C=CC(=O)c1ccc(CCCCCC)cc1`?
DRV1 agonist: 11.4

Results for O=C(c1cc(O)c(O)c(O)c1)c1ccc(O)c(O)c1O ?
NTMT1 inh: 31.6µM*; HTT-AS act: -0.4%; DRV1 agonist: -27.9; HTT promoter inh: -0.4%

What do the screens show for `N#CC1=C2SCN(C3CCCCC3)CN2C(=O)CC1c1c(F)cccc1Cl` (stereo not given)?
NTMT1 inh: 31.6µM*; HTT-AS act: -14.5%; DRV1 agonist: 9.5; HTT promoter inh: -18.1%

What do the screens show for `CCOC(=O)c1ccc(NC(=O)CN2c3ccccc3S(=O)(=O)c3ccccc32)cc1`?
NTMT1 inh: inconclusive; HTT-AS act: -30.2%; DRV1 agonist: -9.0; HTT promoter inh: inconclusive

Results for CC(C)n1cnc2c(NCc3cccc(C(F)(F)F)c3)ncnc21 ?
NTMT1 inh: -16.7%

What do the screens show for `Clc1cccc(-c2noc3ncnc(NC4CCCCC4)c23)c1`?
NTMT1 inh: -3.4%; HTT-AS act: -31.4%; DRV1 agonist: 90.6*; HTT promoter inh: inconclusive

How did O=C(Nc1ncc([N+](=O)[O-])s1)c1cccs1 do in these assays?
NTMT1 inh: 39.8µM*; HTT-AS act: -76.9%; DRV1 agonist: -39.7; HTT promoter inh: -26.0%

How did CC(C)(C)OC(=O)N[C@@H](Cc1ccc(O[S+](=O)([O-])c2cccc3cnccc23)cc1)C(=O)N1CCN(Cc2ccccc2)CC1 do in these assays?
NTMT1 inh: -5.9%

How did COc1ccc(CC(=O)Nc2ccc(S(=O)(=O)Nc3cc(C)on3)cc2)cc1C do in these assays?
NTMT1 inh: 5.6%[57.5 µM]

What do the screens show for `CCOc1ccc(CNC(=O)CCn2cccn2)cc1OC`?
NTMT1 inh: -3.8%; HTT-AS act: -6.7%; DRV1 agonist: 2.2; HTT promoter inh: -0.3%

How did COc1ccc([S+](=O)([O-])N2CCCN([S+](=O)([O-])c3ccc(OC)c(N)c3)CC2)cc1N do in these assays?
NTMT1 inh: 4.8%[57.5 µM]

What do the screens show for `Cc1ccc(CNCc2c(C(=O)O)n(Cc3ccc(C)cc3)c3cc(C)ccc23)cc1`?
NTMT1 inh: -7.2%; HTT-AS act: -57.7%; DRV1 agonist: 98.3*; HTT promoter inh: inconclusive

Results for CCCOCc1cc(CN2CCN(c3cccc(Cl)c3)CC2)c(O)c2ncccc12 ?
NTMT1 inh: 15.7%; HTT-AS act: -38.0%; DRV1 agonist: -7.3; HTT promoter inh: 8.91µM*

How did Cc1cc(NC(=O)c2cc(-c3cccc(Cl)c3)on2)nn1Cc1ccc(Cl)cc1 do in these assays?
NTMT1 inh: -1.7%; HTT-AS act: -41.0%; DRV1 agonist: 3.1; HTT promoter inh: 1.58µM*

What do the screens show for `CCCCC(=O)N1CCN(c2nc3c(C)c(C)ccc3s2)CC1`?
NTMT1 inh: 7.6%; HTT-AS act: -11.6%; DRV1 agonist: 69.1*; HTT promoter inh: -19.1%

How did NC[C@@H]1O[C@@H](O[C@@H]2[C@@H](O[C@@H]3O[C@H](CO)[C@@H](O)[C@H]3O)[C@H](O)[C@@H](N)C[C@H]2N)[C@@H](N)[C@H](O)[C@H]1O do in these assays?
NTMT1 inh: 2.2%[12.6 µM]

How did CCCC(C)NC(=O)Cn1nc(-c2ccc(C)cc2)ccc1=O (stereo not given) do in these assays?
NTMT1 inh: -0.3%[57.5 µM]

Results for CO[C@H]1/C=C/C=C/C=C/C[C@H](OC(=O)[C@@H](C)NC(=O)C2CCCCC2)[C@H](C)[C@@H](O)/C(C)=C/CCc2cc(O)cc(c2)NC(=O)C1 ?
NTMT1 inh: -3.3%[12.6 µM]

Results for CCOc1ccc(NC(=O)N2CCN(c3ccc(Cl)c(Cl)c3)CC2)cc1 ?
NTMT1 inh: -13.6%; HTT-AS act: -22.9%; DRV1 agonist: 5.3; HTT promoter inh: inconclusive
